Screening results deposited in PubChem BioAssay by National Center for Advancing Translational Sciences (NCATS).
Compounds with a hit are over-represented: about 8% of the library has one in this group of screens.
MCF10A rerep: DNA re-replication induction in MCF 10a cells | MCF 10A DNA re-replication, Hoechst nuclear intensity, 48 h | Potency, µM (titrated, usually from 46.1 µM), without a hit: at the highest dose activity, positive = re-replication, actives largely listed as activators | 350,000 compounds, 2.9% hits | AID 624296; also: % of control where 0% means no effect; nearly all actives have a fitted effect of over 50% in size
SW480 rerep: inducers of DNA re-replication in SW480 colon cancer cells | AID 624297 | Potency, µM (series often up to 46.1 µM), inactives show top-dose re-replication activation, usual class: activators | 340,000 compounds, 1.8% hits | SW480 DNA re-replication, Hoechst DNA content imaging, 48 h; also: % of control where 0% means no effect; nearly all actives have a fitted effect of over 55% in size
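250 cells/well; 23 nL cpd via pin tool; 48 hr, 37 C, 5% CO2; Hoechst 40 min; imager read of total nuclear intensity, ex 405/em 500-530 nm.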
KB-3-1 cytotox: kills parental KB-3-1 adenocarcinoma cells; KB-3-1 viability, CellTiter-Glo ATP luminescence, 72 h; Potency, µM (doses to about 46.1 µM), most hits filed as cytotoxic; 400,000 compounds, 1.4% hits; also: % is scaled to controls: 0 for no effect and ±100 for the full control effect; nearly all actives have a fitted effect of over 60% in size
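Here the drug-naive KB-3-1 line serves as comparator for MDR sub-line selectivity; cells received compound titrations, 72 h at 37 °C, then CellTiter-Glo readout.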
KB-V1 cytotox: KB-V1 MDR subline cytotoxicity; 400,000 compounds, 3.4% hits; Potency, µM (doses to about 46.1 µM), most hits filed as cytotoxic; AID 1347076; KB-V1 MDR cells viability, CellTiter-Glo, 72 h; also: % is scaled to controls: 0 for no effect and ±100 for the full control effect; nearly all actives have a fitted effect of over 60% in size
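Luminescent ATP read-out (CellTiter-Glo, 10 min) measures survival of drug-selected KB-V1 MDR cells after 72 h, 37 degrees C compound exposure. Medium: phenol-red-free DMEM, 10% FBS. Values from fitted concentration-response curves.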
HT1080NT lethal: kills 2HG-producing HT-1080-NT fibrosarcoma cells; HT-1080-NT fibrosarcoma viability, CellTiter-Glo ATP luminescence, 48 h; Potency, µM (titrated, usually from 46.1 µM), for the others: at the highest dose activity, negative = less viability, hits mostly cytotoxic; 360,000 compounds, 1.6% hits; AID 686970;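 also: NT is the 2HG producing partner of a matched IDH1 knockdown line; 0% = DMSO-treated cells and -100% = media-only wells without cells; nearly all actives have a fitted effect of over 55% in size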
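Viability of the 2HG-overproducing fibrosarcoma line after 48 hours of compound exposure at 37 degrees C was determined by luminescence with CellTiter-Glo, and concentration-effect curves were then fitted and categorized.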
HT1080 IDH1KD tx: toxicity to HT-1080 IDH1 knockdown cells (counter line); HT-1080 IDH1 knockdown viability, ATP luminescence, 48 h; Potency, µM (series often up to 46.1 µM), for the others: top-dose activity, negative = toxicity, actives largely listed as cytotoxic; 360,000 compounds, 2% hits; AID 686971;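 also: 0% = DMSO wells and -100% = cell-free medium wells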
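Using the IDH1-knockdown HT-1080 line run in the same batch and compound series as the NT line, viability after 48 h at 37 °C was determined by CellTiter-Glo luminescence and expressed as % activity.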
The depositor's hits bear a star; i = inactive; ? = inconclusive; / = no result given; [ ] = dose if it differs, or a comment. Calls follow the shape of the dose curve; as a rule, active = well fitted curve in the direction sought with a large enough effect; inconclusive = small, poorly fitted or top-dose-only effect, or another doubt; inactive = no such curve, though single readings can be large; an effect the other way counts as inactive or inconclusive. Potency is read from the fitted curve at half-maximal effect.

SMILES | MCF10A rerep | SW480 rerep | KB-3-1 cytotox | KB-V1 cytotox | HT1080NT lethal | HT1080 IDH1KD tx
O=C(NNC(=O)C(O)(c1ccccc1)c1ccccc1)C1CC1 | -3% | 1% | i | i | 10% | 10%
CC1CCCN(CC(O)COc2ccc(-c3ccccc3)cc2)C1 (stereo not given) | ? | ? | ? | i | 18µM* | ?
Cc1ccc(S(=O)(=O)c2nc(-c3cccc(Br)c3)oc2N2CCCCCC2)cc1 | / | / | i | i | / | /
O=C(NC(=S)Nc1ccccc1)c1ccc(Br)o1 | 5% | 12% | i | i | 13% | 0%
O=C(CN1CCCc2ccccc21)N/N=C/c1ccccc1O | 8% | ? | ? | 13µM* | -21% | ?
N#CC1=C(N)C(C#N)(C#N)[C@H](c2c(F)cccc2F)[C@H]2CC3(CC=C12)OCCO3 | 4.1µM* | 3.3µM* | 6.5µM* | ? | ? | 10µM*
CN(C)c1cccc(-c2ncc(F)c(N3CCC(C(N)=O)CC3)n2)c1 | / | / | ? | i | / | /
Clc1ccccc1OCc1nnc(-c2ccccc2Br)o1 | -3% | -1% | i | i | 5% | 0%
O=C(Cc1cccs1)Nc1nc(-c2ccccc2)cs1 | ? | -3% | ? | 16µM* | -28% | ?
CCc1sc(-c2cc3ccccc3oc2=O)nc1-c1ccc(C)cc1 | / | / | i | i | / | /
O=C(NC1CCCCC1)N1CCN(c2nc(-c3ccccc3)cs2)CC1 | ? | 1% | i | 12µM* | -25% | ?
COC1=CC(=O)C=C(OC)C1=O | ? | 0% | ? | i | 18µM* | ?
Cc1ccc(CN2CCC(Oc3cccc(C(=O)N(C)CCN(C)C)c3)CC2)cc1C | 17% | 6% | i | i | ? | 21µM*
Cc1ccc2cc(C#N)c(SCc3nnc(-c4ccccc4[N+](=O)[O-])o3)nc2c1 | 2% | 14% | 9.2µM* | 13µM* | 19% | 20%
Cc1ccc(NC(=S)NNC(=O)CCn2cc(C)cn2)cc1 | 2% | 9.2µM* | i | ? | 2.8µM* | 6.3µM*
Cc1cc(C)c(NC(=O)CSc2nc(C)cc(C)c2C#N)c(C)c1 | / | / | i | i | / | /
Cc1nc2nc(N)nn2c(C)c1C/C=C/c1ccccc1 | 6% | -1% | i | i | 6% | 4%
Cc1ccc(-c2nc3ccccc3o2)cc1NC(=O)COc1ccccc1C | / | / | i | ? | / | /
Cc1cc(C)cc(N(CC(=O)NC(C)C)C(=O)CCC(=O)Nc2ccccn2)c1 | ? | 4% | i | i | 4% | 5%
Cc1nc2nc(SCC(=O)NCCCN3CCCC(C)C3)nn2c(C)c1Cc1ccccc1Cl (stereo not given) | -1% | 2% | i | i | -14% | -3%
CCOc1ccc(CCNC(=O)c2nn(C)c3c2CSc2ccc(C)cc2-3)cc1OCC | / | / | i | ? | / | /
CCC[C@@H]1C[C@@H](C(=O)N[C@@H]([C@H]2O[C@H](SC)[C@H](O)[C@@H](O)[C@H]2O)[C@@H](C)O)N(C)C1 | -3% | 10% | / | / | / | /
O=C(NCc1ccc(F)cc1)C1CCN(c2ncnc3c2nc2n3CCCCC2)CC1 | / | / | ? | i | / | /
NC(=O)C(OC(=O)CNC(=O)C1CCCCC1)c1ccccc1 (stereo not given) | / | / | ? | i | / | /
CCCNC(=O)c1nnsc1S(=O)(=O)c1ccc(Cl)cc1 | 2.3µM* | 7.3µM* | ? | 23µM* | 13µM* | ?
CSc1ccc(NC(=O)N2CCC(C(=O)c3ccc(F)cc3)CC2)cc1 | 2% | -6% | i | ? | -2% | -17%
